Data published in PubChem BioAssay AID686979 (National Center for Advancing Translational Sciences (NCATS), 2013).
Out of some 420,000 compounds screened, about 50,000 (12%) were called active. Inconclusive results (about 26%) are left out. For the sample, actives were picked, then their nearest neighbours and some compounds at random. A number with no mark means an inactive call. Calls come from the whole dose curve; as a rule, active = well fitted inhibition curve with a large enough effect; inconclusive = small, poorly fitted or top-dose-only effect; inactive = flat fitted curve, though single readings scatter. Where a SMILES comes first, the peptide text is derived from it. The star is where a group is joined. Bz = O=C(c1ccccc1)*

Assay: qHTS for Inhibitors of human tyrosyl-DNA phosphodiesterase 1 (TDP1): qHTS in cells in presence of CPT; note: nearly all actives have a fitted effect of over 55% in size
Details: chicken DT40 Tdp1-/-;hTDP1 cells + 20 nM CPT, ATP luminescence, 48 h; series mostly up to 46.2 µM; activity change, negative = growth inhibition: at the top concentration
Outline: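 Cell growth measured by CellTiter-Glo luminescence after a minimum 48 h, 37 C compound exposure with 20 nM CPT in Tdp1-knockout DT40 cells stably expressing hTDP1, seeded 400/well; qHTS titration format.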
% is set by controls: 0 for no effect and ±100 for the full control effect; potency is the fitted concentration of half-maximal effect.

Row | SMILES | activity change, negative = growth inhibition [%] | Potency
1 | COc1ccccc1C(=O)NCCC(=O)NC1=NCCS1 | -4.1 | 
2 | NC(=O)NCCCC(=O)O | 0.521 | 
3 | Cc1ccccc1C(=O)Nc1ccccc1Sc1ccccc1 | 5.44 | 
4 | Cc1cc(C)c2cc(CN(Cc3cccs3)Cc3nnnn3CC3CCCO3)c(=O)[nH]c2c1 (configuration not stated) |  | 23.1 µM (active)
5 | COC(=O)c1sccc1NC(=S)Nc1ccc(C)cc1 | 9.55 | 
6 | CCOC(=O)CSc1nnc(-c2cccc(Br)c2)o1 | -10.6 | 
7 | CCOc1ccc(Br)cc1S(=O)(=O)Nc1ccc(S(=O)(=O)Nc2cc(C)on2)cc1 |  | inactive
8 | CCS(=O)(=O)N1CCN(C(=O)c2cccs2)CC1 | 18.7 | 
9 | COc1ccc(CNC(=O)c2cc3c(=O)[nH]c4ccccc4c3s2)cc1 | -18.7 | 
10 | CCc1ccc2ncc3c(-c4ccc(C)cc4)nn(CC(=O)NCc4ccccc4)c3c2c1 | -20.3 | 
11 | NC(=O)C1(Nc2ccccc2Cl)CCCC1 | 1.03 | 
12 | Cc1ccc2nc(NC(=O)C3CCN(S(=O)(=O)c4ccc5c(c4)oc(=O)n5C)CC3)sc2c1 |  | 5.8 µM (active)
13 | Cc1cc(C)c2nc(-c3cccnc3)cc(C(=O)Nc3ccc(S(=O)(=O)Nc4onc(C)c4C)cc3)c2c1 | 8.61 | 
14 | COc1ccc(NC(=S)NCCNC(C)=O)cc1 | -3.51 | 
15 | CCOc1ccccc1NC(=O)Cn1c(=O)n(Cc2ccco2)c(=O)c2sc3ccccc3c21 | -27.9 | 
16 | CN[C@@H]1[C@@H](O)[C@@H](O[C@@H]2[C@H](O)[C@H](O[C@H]3OC(CN)=CC[C@H]3N)[C@@H](N)C[C@H]2N)OCC1(C)O (some centres not stated) | 0.521 | 
17 | O=C(Cc1ccc(Cl)cc1)c1ccccc1 | 3.05 | 
18 | C/C(=N\NC(=S)NCc1ccccc1)C1CCCCC1 |  | 6.51 µM (active)
19 | CC(=O)c1c(C)[nH]c(C(=O)OCC(=O)Nc2cc(S(=O)(=O)N3CCCCC3)ccc2C)c1C | 0.51 | 
20 | Cc1cc([N+](=O)[O-])c(=O)[nH]c1C | -13.7 | 
21 | CN(C)S(=O)(=O)c1cc(C(=O)Nc2ccn(C)n2)c(Cl)cc1Cl | -4.09 | 
22 | Nc1nc(-c2ccccc2)cc(-c2ccccc2)n1 |  | 16.4 µM (active)
23 | CCOC(=O)c1ccc(NC(=O)c2c(NCc3cccc(OC)c3)sc3c2CCC3)cc1 |  | 10.3 µM (active)
24 | O=c1[nH]c2ccccc2s1 | -3.32 | 
25 | Cc1cc(C)cc(NC(=O)CSc2nc(=O)n(CCN3CCOCC3)c3c2CCC3)c1 | 17.9 | 
26 | COc1ccc(/C=C2\SC(=S)N(CCC(=O)Nc3ccccn3)C2=O)cc1OC | 10.6 | 

Row | SMILES | activity change, negative = growth inhibition [%] | Potency
27 | COc1ccc(N2CCN(C(=O)CNS(=O)(=O)c3ccc(C)c(C)c3)CC2)cc1 | -0.48 | 
28 | Cc1csc2nc(COc3ccc(NC(=O)COc4ccccc4)cc3)cc(=O)n12 | -21.1 | 
29 | COc1ccc(-c2nn(CC(=O)NC3CCCC3)c3c2cnc2ccc(F)cc23)cc1 | -6.97 | 
30 | NS(=O)(=O)c1ccc(-c2ccc(/C=C3\SC(=O)NC3=O)o2)cc1 | -26.6 | 
31 | CCOC(=O)c1ccc(NC(=O)c2c(NCc3cccs3)sc3c2CCCC3)cc1 |  | 16.4 µM (active)
32 | COc1ccc(CCNC(=O)CCn2c(=O)oc3ccccc32)cc1OC | -8.19 | 
33 | COCCNC(=O)c1onc(CSc2cccc(C)c2)c1C(=O)O | -1.59 | 
34 | CCNC(=O)CC1C(=O)N(c2ccc(F)cc2)C(=O)N1Cc1ccc(C)cc1 (configuration not stated) | -0.743 | 
35 | Cc1ccc(S(=O)(=O)N(CC(O)CN2C(=O)NC(C)(C)C2=O)c2cccc([N+](=O)[O-])c2)cc1 (configuration not stated) | -5.2 | 
36 | Cc1cccc(NC(=O)CSCC(=O)Nc2nnc(C3CC3)s2)c1 | 2.73 | 
37 | O=c1cc(CN2CCN(c3cccc(Cl)c3)CC2)c2cc3c(cc2o1)CCCC3 | -28.5 | 
38 | CN(Cc1ccccc1)c1ccc(-c2nc(-c3ccccc3)no2)cc1[N+](=O)[O-] | -15.3 | 
39 | COc1ccc(N2C(=O)CS(=O)(=O)C23C(=O)N(Cc2ccc(C)cc2)c2ccccc23)cc1Cl (configuration not stated) | -25 | 
40 | CCOc1cc(CNCc2ccccn2)ccc1OCC(=O)NC(C)(C)C | -87.9 | 
41 | COc1ccc(-c2nc3c4ccccc4n(CC(=O)Nc4ccc(C(C)=O)cc4)c(=O)n3n2)cc1 | -4.12 | 
42 | Fc1ccc2[nH]c3c(N4CCN(Cc5ccc6c(c5)OCO6)CC4)ncnc3c2c1 |  | 2.31 µM (active)
43 | C/C(=N/NC(=O)c1ccncc1)c1ccc2c(c1)OCO2 | 1.21 | 
44 | COc1cccc(NC(=O)CSc2nnc(-c3cccnc3)o2)c1 | -1.45 | 
45 | O=S1(=O)CC(N2CCN(CCO)CC2)CN1Cc1cn(Cc2ccc(Cl)cc2)nn1 (configuration not stated) | -27 | 
46 | CCOc1ccc(NC(=O)CN(C)C(=O)CCSc2ccc(F)cc2)cc1OCC | -29.6 | 
47 | CN1CCN(C(=O)C2=C[C@H](c3ccc4c(c3)OCO4)C[C@H](OCc3ccc(CO)cc3)O2)CC1 | 3.41 | 
48 | NC(=O)CCN1CCN(S(=O)(=O)/C=C/c2ccccc2)CC1 | -1.26 | 
49 | C/C(=N\NS(=O)(=O)c1ccc(Cl)cc1)c1ccc(NC(=O)c2ccco2)cc1 |  | inactive
50 | COc1cccc(-c2cc(NC(C)=O)c3ncc(-c4cccc(C(C)=O)c4)n3c2)c1 |  | 23.1 µM (active)
51 | O=C(N/N=C/c1cccnc1)c1cc2ccccc2cc1O | -19.2 | 
52 | CCOc1ccc(NC(=O)CSc2c3c(nc4ccccc24)CCCC3)cc1 |  | 16.4 µM (active)

Row | SMILES | activity change, negative = growth inhibition [%] | Potency
53 | CCCCN(C=O)c1c(CC)nc2c(OCc3ccccc3C(=O)OC)cccn12 |  | 13 µM (active)
54 | CN1CN(C)c2ccc([N+](=O)[O-])c3cccc1c23 | 0.252 | 
55 | C=C(Br)Cn1c(CCCC)nc2ccccc21 |  | 18.4 µM (active)
56 | O=C(CN1CCc2ccccc21)NC(c1ccccc1)c1ccccc1 | -13.1 | 
57 | O=C(NC1CCCC1)C1c2ccccc2OCC(=O)N1Cc1ccccc1 (configuration not stated) | -18.2 | 
58 | Cc1ccc(-c2nc3ccc(Cl)cn3c2Cc2ccccc2)cc1 |  | 20.6 µM (active)
59 | COc1ccccc1OCC(=O)Nc1c2c(nn1-c1ccc(F)cc1)CS(=O)(=O)C2 | -5.24 | 
60 | O=C(Nc1ccnn1C1CCN(Cc2cccc(OCCO)c2)CC1)C1CCCC1 | 3.27 | 
61 | Cc1csc(NC(=O)c2ccc(-c3ccc(Cl)cc3Cl)o2)n1 |  | 9.2 µM (active)
62 | CN(C)/C=C(/C(=O)c1ccccc1Cl)S(C)(=O)=O | -0.266 | 
63 | N#CCC(=O)N/N=C/c1cn(Cc2ccc3ccccc3c2)c2ccccc12 |  | 5.8 µM (active)
64 | Cc1ccc(NC(=O)CSCC(=O)Nc2sccc2C#N)cc1 | 2.86 | 
65 | CCOc1ccc(-c2nc(N)ncc2-c2ccccc2OC)c(O)c1 |  | 20.6 µM (active)
66 | COc1cccc(CN(C)CC(O)COC(c2ccccc2)c2ccccc2C)c1 (configuration not stated) |  | 20.6 µM (active)
67 | CC(C)(C)c1ccc(C(=O)NNC(=O)Cc2ccccc2)cc1 | -27.1 | 
68 | CN(C1CCS(=O)(=O)C1)S(=O)(=O)c1ccc2ccccc2c1 (configuration not stated) | -5.3 | 
69 | CCOC(=O)c1cc(-c2nnc(-c3cc(OC)c(OC)c(OC)c3)o2)c(C)nc1C |  | 16.4 µM (active)
70 | Cc1ccc(Cc2c(-c3ccccc3)nc3ccc(Cl)cn23)cc1 | -24.5 | 
71 | CCOC(=O)N1CCN(C(=O)c2ccc3c(=O)n(CCc4ccc(OC)c(OC)c4)c(=O)[nH]c3c2)CC1 |  | 20.6 µM (active)
72 | CCSCc1nc(N)nc(NCCc2ccccc2)n1 | -6.97 | 
73 | Cc1ccc(-c2noc(-c3nnn(-c4cccc(C(F)(F)F)c4)c3N)n2)cc1 | -7.25 | 
74 | COc1ccc(CCNC(=O)CCNS(=O)(=O)c2cc(Br)cnc2N)cc1OC | -14.4 | 
75 | COc1ccc(N(C)C(=O)C2CCN(S(=O)(=O)c3cccc4nsnc34)CC2)cc1 | -8.02 | 
76 | Cc1cc(=O)[nH]c(SCc2ccc(Cl)cc2)n1 | -0.663 | 
77 | CCCCOc1ccc(C(C)(O)CCN2CCOCC2)cc1 (configuration not stated) | 7.6 | 
78 | CC(C)(C)OC(=O)N1CCN(C(=O)c2[nH]c(C(F)(F)F)nc2-c2ccccc2)CC1 | 15.1 | 

Row | SMILES | activity change, negative = growth inhibition [%] | Potency
79 | O=C(c1cc(COc2c(F)cccc2F)on1)N1CCSCC1 | -14.8 | 
80 | Cc1sc2ncn(CC(=O)NCCN(C)C)c(=O)c2c1S(=O)(=O)N1CCC(C)CC1 | -0.026 | 
81 | CC1CCCCC1NC(=O)CN1CCC(O)(c2ccc3c(c2)OCO3)CC1 (configuration not stated) | -38.1 | 
82 | CCCCN1C(=O)C(CC(=O)NCc2cccs2)CC(C(=O)N2CCCCCC2)=C1C (configuration not stated) | -24.1 | 
83 | O=C(c1cn2ccccc2n1)N1CCc2c([nH]c3ccccc23)C1c1ccccn1 (configuration not stated) | -7.37 | 
84 | OCc1ccc(OCCCOc2cccc3cccnc23)cc1 | -17.3 | 
85 | CC1CCN(c2ccc(S(=O)(=O)Nc3cc(C(=O)O)cc(C(=O)O)c3)cc2[N+](=O)[O-])CC1 | 6.32 | 
86 | CCC1CCCCN1C(=S)NC(=O)c1ccco1 (configuration not stated) | 0.583 | 
87 | C/C(=C/c1ccccc1)C(=O)N1CCN(c2ccccc2)CC1 | -19.7 | 
88 | CCc1cccc(NC(=O)c2cc(-c3ccccc3)n[nH]2)c1 | -27.1 | 
89 | O=C(O)c1ccc(S(=O)(=O)c2ccccc2)s1 | 25.9 | 
90 | COc1cccc(NC(=O)c2ccccc2N(Cc2ccccc2)S(C)(=O)=O)c1 | -18.5 | 
91 | CCOc1ccc(N/C=C/C(=O)c2cc(OC)c(OC)c(OC)c2)cc1 |  | 14.6 µM (active)
92 | CN(C(=O)CN1C(=O)S/C(=C\c2ccccc2F)C1=O)C1CCS(=O)(=O)C1 (configuration not stated) | -18.2 | 
93 | COc1ccc(NC(=S)NC2CCS(=O)(=O)C2)cc1 (configuration not stated) | 1.76 | 
94 | Cc1ccc(OCc2nc3ccccc3n2C)cc1 | -29.2 | 
95 | O=C(Nc1ccccc1Cl)Nn1cnnc1 | -0.423 | 
96 | Cc1cc(C(F)(F)F)nn1-c1nc(-c2ccco2)cc(C(F)(F)F)n1 | -1.24 | 
97 | O=C(NC(Cc1ccccc1)C(=O)N1CCCC1C(=O)O)c1ccccc1 (stereo not drawn) (Bz-Phe-Pro-OH; configuration not given here) | 9.2 | 
98 | O=C(N/N=C/c1cccc(O)c1)c1cc2c(ccc3ccccc32)o1 | -24.9 | 
99 | Cc1ccc2nc(N(CCN(C)C)C(=O)C3=COCCO3)sc2c1 | -3.83 | 
100 | Cc1ccc(-c2nn(CC(C)(C)C)c3ncnc(N)c23)cc1 |  | 6.68 µM (active)
101 | O=C(NCc1ccc(Cl)cc1)NCc1ccc(Cl)cc1 | -7.05 | 
102 | O=C(N/N=C/c1ccccn1)C12CC3CC(CC(C3)C1)C2 |  | inactive
